# High-throughput results deposited in PubChem by Center for Chemical Genomics, University of Michigan.
# The full list was thinned out, with hits kept by preference.
# Dicer processing: inhibitors of Dicer pre-microRNA processing, primary screen, biochemical, cat-ELCCA, chemiluminescence. z-score at 25 µM. 47,000 tested, 6% active. cat-ELCCA pre-miR-21 Dicer processing; hits give high values. Endoribonuclease Dicer (Homo sapiens), Q9UPY3; in the data active = z-score above about 3, passing the limit was not always enough;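 also: plate controls were vehicle for no effect and no enzyme for full effect; higher signal means more uncleaved substrate so more Dicer inhibition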
# Target sequence (Q9UPY3 whole entry, looked up): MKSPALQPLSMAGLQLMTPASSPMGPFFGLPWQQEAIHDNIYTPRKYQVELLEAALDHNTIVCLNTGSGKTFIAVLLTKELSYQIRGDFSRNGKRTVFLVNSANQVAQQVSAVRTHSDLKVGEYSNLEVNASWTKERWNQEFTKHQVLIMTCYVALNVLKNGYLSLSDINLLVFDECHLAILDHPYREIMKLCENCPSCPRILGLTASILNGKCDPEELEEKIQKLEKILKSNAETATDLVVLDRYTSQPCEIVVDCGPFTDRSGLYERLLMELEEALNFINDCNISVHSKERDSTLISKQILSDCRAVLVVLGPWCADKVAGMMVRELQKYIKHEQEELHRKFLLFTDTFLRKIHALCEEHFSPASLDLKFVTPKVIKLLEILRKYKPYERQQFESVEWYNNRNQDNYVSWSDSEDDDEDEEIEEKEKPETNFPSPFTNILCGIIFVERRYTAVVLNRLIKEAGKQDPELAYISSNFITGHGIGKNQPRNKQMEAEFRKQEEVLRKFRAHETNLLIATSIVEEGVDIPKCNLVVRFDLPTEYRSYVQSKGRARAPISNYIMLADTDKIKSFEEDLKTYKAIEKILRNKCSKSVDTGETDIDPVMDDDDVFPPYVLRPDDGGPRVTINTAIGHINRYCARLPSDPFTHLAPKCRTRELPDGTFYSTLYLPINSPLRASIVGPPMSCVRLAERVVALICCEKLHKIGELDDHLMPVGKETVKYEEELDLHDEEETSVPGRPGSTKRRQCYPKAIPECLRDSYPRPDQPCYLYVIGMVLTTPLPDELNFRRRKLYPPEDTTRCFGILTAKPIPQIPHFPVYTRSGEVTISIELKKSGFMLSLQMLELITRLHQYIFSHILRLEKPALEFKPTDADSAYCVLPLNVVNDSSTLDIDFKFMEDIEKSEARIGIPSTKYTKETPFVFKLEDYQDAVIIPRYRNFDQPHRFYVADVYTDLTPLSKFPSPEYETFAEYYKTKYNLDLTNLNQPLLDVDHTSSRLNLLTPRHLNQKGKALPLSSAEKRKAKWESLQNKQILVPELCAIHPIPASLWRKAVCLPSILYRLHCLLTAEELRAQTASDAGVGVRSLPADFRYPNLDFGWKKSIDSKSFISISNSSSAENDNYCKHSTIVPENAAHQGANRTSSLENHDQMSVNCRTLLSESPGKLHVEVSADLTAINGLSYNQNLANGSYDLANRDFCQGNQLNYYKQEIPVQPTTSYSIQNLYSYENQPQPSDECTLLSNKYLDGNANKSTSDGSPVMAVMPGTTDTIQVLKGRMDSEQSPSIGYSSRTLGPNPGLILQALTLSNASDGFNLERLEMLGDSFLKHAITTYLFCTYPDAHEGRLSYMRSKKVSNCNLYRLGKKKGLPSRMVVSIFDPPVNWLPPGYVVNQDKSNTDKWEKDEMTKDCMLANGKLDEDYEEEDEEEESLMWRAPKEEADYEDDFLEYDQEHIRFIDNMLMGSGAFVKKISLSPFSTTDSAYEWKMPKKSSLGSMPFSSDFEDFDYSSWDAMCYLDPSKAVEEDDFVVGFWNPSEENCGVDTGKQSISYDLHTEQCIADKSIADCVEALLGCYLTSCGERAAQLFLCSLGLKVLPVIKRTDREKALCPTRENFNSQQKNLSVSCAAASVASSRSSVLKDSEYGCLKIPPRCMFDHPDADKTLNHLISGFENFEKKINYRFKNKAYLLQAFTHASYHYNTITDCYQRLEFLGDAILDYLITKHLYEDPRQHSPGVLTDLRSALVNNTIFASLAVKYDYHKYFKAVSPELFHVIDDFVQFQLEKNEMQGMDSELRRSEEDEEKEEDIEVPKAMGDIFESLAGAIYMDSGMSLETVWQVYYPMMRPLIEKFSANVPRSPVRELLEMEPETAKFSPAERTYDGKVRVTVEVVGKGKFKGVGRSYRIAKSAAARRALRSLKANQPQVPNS
# The depositor's hits bear a star.
SMILES,Dicer processing
O=C(Nc1ccccc1)Nc1ccc2ncccc2c1,-0.97
COc1ccc(Cc2nc(S(=O)(=O)c3ccc(C)cc3)c(N3CCOCC3)o2)cc1,2.5
O=C(C1=C(O)C(=O)N(Cc2cccnc2)C1c1ccc(Cl)cc1)c1cccs1 (centres undefined),0.65
Cn1cnc([N+](=O)[O-])c1N1CCOCC1,-0.46
COc1ccc(-c2cc(-c3ccc(Br)cc3)n3ncnc3n2)cc1OC,-0.53
Cc1ccc(S(=O)(=O)N/N=C/c2ccc(Cl)c(Cl)c2)cc1,-0.62
CS/C(=N/S(=O)(=O)c1ccc(-n2nc(C(F)(F)F)cc2-c2cccs2)cc1)NNC(=O)Nc1ccccc1,4.4*
O=S(=O)(NCCNc1ncnc2scc(-c3ccccc3)c12)c1ccc(Cl)cc1,-0.95
COc1ccc(Oc2c(C(F)(F)F)oc3c(CN4CCCCC4)c(O)ccc3c2=O)cc1,-0.53
CCOC(=O)NC1(NCC(C)C)Oc2ccccc2O1,6*
Clc1ccc(Oc2ccccc2-n2nncc2-c2ccccc2)c(Cl)c1,-0.27
COc1cccc(C2C(C#N)=C3N=C(N)c4ccccc4N3C3=C2C(=O)CC(C)(C)C3)c1 (centres undefined),1.9
Cc1ccc(-c2csc(N=C(N)N)n2)c(C)c1,0.5
O=C1C2=C(C(c3ccccc3)=NCCN2)C(c2ccc(F)cc2)N1c1ccccc1 (centres undefined),-1.3
Cc1ccc2oc3c(c(=O)c2c1)C(c1cccc(O)c1)N(c1ccccn1)C3=O (centres undefined),1.7
CCOC(=O)/C(=N\OC)c1csc(NC(=O)c2nn(-c3ccccc3)nc2C)n1,-0.22
COC(=O)c1scc(S(=O)(=O)C(C)C)c1N/N=C/c1ccccc1Cl,-0.14
Cc1ccc(-n2c(=O)[nH]c3sc4c(c3c2=O)CCC(C)C4)cc1 (centres undefined),0.52
CCc1ccc(S(=O)(=O)Nc2ccc3oc4c(c3c2)CCCC4)cc1,2.1
CCOC(=O)c1ccc(OC(=O)c2cccnc2Oc2ccccc2)c(Cl)c1,-1
Cc1onc(-c2c(F)cccc2Cl)c1-c1ncc(-c2ccc(Br)cc2)o1,-1.6
CCCCOC(=O)Nc1nc2ccc(C)cc2s1,2.3
FC(F)(F)c1ccc(-c2nc(=S)[nH][nH]2)cc1,-0.04
Cn1c2c(c(=O)n(C)c1=O)CN(Cc1ccc(F)cc1)CN2,4.3*
CCCN(c1nc(C)cc(OC)n1)S(=O)(=O)c1ccccc1Cl,6.1*
SMILES,Dicer processing
CN1CCN2c3ccccc3Cc3ccccc3C2C1 (centres undefined),-0.38
CCOc1ccc2nc(C)cc(Nc3ccc(N(C)C)cc3)c2c1,4.5*
COC(=O)C1=NN(c2ccccc2)C(=O)/C1=C\N(C)C,0.53
COc1ccc(CN2CCC(N3CCCCC3)CC2)cc1Br,3.7*
CCOC(=O)C1=C(C)NC2=C(C(=O)CC(C)(C)C2)C1c1ccc(OCc2ccccc2)c(OC)c1 (centres undefined),4.3
Fc1cccc(CN2CCC(N3CCCC3)CC2)c1,0.41
O=C(Nc1ccc(-c2ccccn2)s1)N1CCOCC1,-0.4
Cn1ncc2c(NNC(=S)Nc3ccc(F)cc3F)ncnc21,-0.01
Cc1cc(C(=O)N/N=C/c2coc3ccccc3c2=O)ccc1[N+](=O)[O-],-1
CSc1nc(NC(=O)NS(=O)(=O)c2ccccc2Cl)nc(C2CC2)n1,2
O=C1CC(c2ccccc2F)Cc2nc(N3CCN(c4ccccc4)CC3)ncc21 (centres undefined),-1.4
O=C1c2oc3ccccc3c(=O)c2C(c2ccc(O)cc2)N1c1nncs1 (centres undefined),-1.4
CCOC(=O)c1c(NC(=O)c2ccco2)sc2c1CCC(C)C2 (centres undefined),3.3*
N/C(=N\OC(=O)Nc1ccc(OC(F)(F)F)cc1)c1cc(Cl)c(N)c(Cl)c1,0.19
CCOc1nc(C)ccc1-c1noc(-c2ccc(C)cc2)n1,1.4
COc1cc(C2C(C#N)=C(N)Oc3cc(O)ccc32)ccc1OCc1ccccc1 (centres undefined),1.8
Cc1cc(C)n(/N=c2\sc(-c3ccccc3)cn2C2CCCCC2)c(=O)c1C#N,-0.82
COCc1cc(C)nc(N2CCN(Cc3ccccc3)CC2)c1C#N,0.42
Cc1ccc(NC(=S)NN(C)C)cc1C,-1.6
O=C(COc1ccc(Cl)cc1)N(Cc1cccs1)C1CCS(=O)(=O)C1 (centres undefined),0.47
O=C(Cc1c(F)cccc1Cl)NC(=O)Nc1ccc(Cl)cc1,0.22
CCCc1cc(N2CCN(CCO)CC2)n2c(nc3ccccc32)c1C#N,1.4
C=C(C)Cc1c(COC)nc(SCC(=O)C(C)(C)C)[nH]c1=O,1.8
O=C(Nc1ccc(F)cc1F)c1ccc2ncccc2c1,1.1
O=C(Cn1cnc2c(cnn2-c2ccccc2)c1=O)c1ccc(Cl)cc1,-0.65
